We go through 47 compounds from ChEMBL document CHEMBL3988442, “University of Dundee, Small-Polar-MMV Screening Library” (2021).

In all, about 69,000 compounds went through this assay and about 950 (1.4%) showed an effect of 50% or more. Many of the other results were omitted from the sample, so strong results are more common in it than they were.

The assay relates to Mycobacterium tuberculosis. Briefly: Cornell M. t heat shock assay. Also: in the data most compounds retested in dose-response had high values. In kind it is functional, organism-based. Also on record: dose or concentration left out as unconfirmed.
`CCOc1ccnc(N2CCN(Cc3ncccc3C)CC2)n1`: the “Percent Effect” value is on record as 17.62%.

`N#Cc1cccc(CN2CCn3cc(Cn4cccn4)nc3C2)c1.O=C(O)C(F)(F)F.O=C(O)C(F)(F)F`: the “Percent Effect” value is reported as -31.57%.

On to `Cc1cc(CN2C[C@H](OCC3CCOCC3)[C@H]3COC[C@H]32)oc1C.O=C(O)C(F)(F)F`, for which the “Percent Effect” value is recorded as 5.146%.

As to `COc1cc(C2CC(=O)c3c(O)cc(O)cc3O2)ccc1O` (configuration not stated), the “Percent Effect” value is 5.655%.

Consider `CNC(=O)CC1CCN(Cc2nc(-c3cccc(Cl)c3)oc2C)CC1`, for which the “Percent Effect” value was found to be 52.75%.

As to `CCC1CN(C(=O)c2cccc(O)c2)CCC(=O)N1Cc1ccccc1` (configuration not stated), the “Percent Effect” value was 3.275%.

Regarding `CCC(=O)Nc1ccc2c(c1)C1(CCOCC1)CN2CCF.O=C(O)C(F)(F)F`, the “Percent Effect” value was found to be 28.61%.

As for `NC(=O)CN1CCC(c2noc3cc(F)ccc23)CC1`, the “Percent Effect” value is -31.79%.

As to `COc1ccccc1OCCNCCn1cccn1`, the “Percent Effect” value is given as -4.408%.

On to `CC(C)N(CCNc1nc(C2CCCC2)nc2c1cnn2C)C(C)C`, for which the “Percent Effect” value stood at 102.6%.

As for `O=C1CN(Cc2nnc(-c3ccc(Br)cc3)o2)CCN1`, the “Percent Effect” value was 1.317%.

Turning to `CN(C)[C@H]1CCN(c2ccnc(C(=O)NCc3ccco3)c2)C1`, the “Percent Effect” value is 19.62%.

On to `CC(C)C(=O)N1CCC[C@]2(C(=O)N(C)C)CN(c3ccccn3)C[C@@H]2C1.O=C(O)C(F)(F)F`, for which the “Percent Effect” value was determined as -34.76%.

Turning to `COCC(=O)N1CCCC1c1cccc(Nc2ncc(C)s2)n1` (configuration not stated), the “Percent Effect” value is reported as 102.5%.

As for `O=C(O)C(F)(F)F.O=C([C@@H]1C[C@@H]2CCN(CCc3ccccc3)C[C@H]2O1)N1CCCC1`, the “Percent Effect” value worked out at 7.524%.

Consider `Cn1cnc2c1CCN(Cc1csc(-c3ccc(F)cc3)n1)C2`, for which the “Percent Effect” value was 1.572%.

Take `O=C(O)C(F)(F)F.c1ccn(Cc2nnc3n2CCCN(Cc2ccoc2)C3)c1`: the “Percent Effect” value is listed as -15.36%.

With `CCc1nc(CN2CCCN(Cc3noc(C4CC4)n3)CC2)cs1`, the “Percent Effect” value is given as 67.89%.

Regarding `Cl.O=C(Cn1c(-c2ccco2)cc2cccnc21)N1CCCC1`, the “Percent Effect” value is 2.747%.

Regarding `Cc1nc(COC[C@@H]2CC[C@H]3[C@H](CCN3c3ccccn3)O2)cs1.O=C(O)C(F)(F)F`, the “Percent Effect” value is -8.365%.

Turning to `Cc1cnn(CC2CCCCN2Cc2cnc(C)s2)c1` (configuration not stated), the “Percent Effect” value was found to be 18.92%.

For the compound `CCC(C)N1CCc2nc(N3CCCC3)nc(NC(C)C)c2C1` (configuration not stated), the “Percent Effect” value is recorded as -2.093%.

In the case of `CN1CC(=O)N(c2ccsc2)CC12CCN(C(=O)N1CCCC1)C2.O=C(O)C(F)(F)F` (configuration not stated), the “Percent Effect” value is recorded as -15.35%.

On to `CCCn1nc(C)c(-c2cncn2CCN(C)C2CCCC2)c1C.Cl`, for which the “Percent Effect” value was 7.382%.

With `O=C(O)C(F)(F)F.O=C1COC2(CCN(C(=O)c3ccco3)CC2)CN1Cc1cccnc1`, the “Percent Effect” value is on record as -2.228%.

As to `Cc1cc(CNc2nccc(N)n2)c2[nH]c(C)c(C)c2c1`, the “Percent Effect” value is given as 6.431%.

As for `Cn1cc(CN2CCC3(CCCN3Cc3cccnc3)CC2)cn1.O=C(O)C(F)(F)F.O=C(O)C(F)(F)F.O=C(O)C(F)(F)F`, the “Percent Effect” value is -39.86%.

As for `Cc1ccc(CNC(c2ccc(F)cc2)c2nccn2C)o1` (configuration not stated), the “Percent Effect” value stood at 74.11%.

As for `CCOCC1CN(C(=O)c2cscn2)Cc2cn(C)nc21.O=C(O)C(F)(F)F` (configuration not stated), the “Percent Effect” value is -37.83%.

Turning to `O=C(CCC(=O)N1CCC(c2noc3cc(F)ccc23)CC1)NC1CC1`, the “Percent Effect” value stood at 83.45%.

As for `CCN1CCC(CC(=O)NCC(O)c2cccc(OC)c2)CC1` (configuration not stated), the “Percent Effect” value is recorded as 93.38%.

Turning to `CC(c1ccccc1Cl)N(C)Cc1nc2c(cnn2C)c(=O)[nH]1` (configuration not stated), the “Percent Effect” value was -6.582%.

Turning to `CCc1cc(N2CCC(n3cc(C(=O)NCC(C)C)nn3)CC2)ncn1`, the “Percent Effect” value is listed as 7.459%.

Consider `Cn1cc(CNC2CCc3c(ccc(=O)n3Cc3cccnc3)C2)cn1.O=C(O)C(F)(F)F.O=C(O)C(F)(F)F` (configuration not stated), for which the “Percent Effect” value was 12.8%.

As for `CCc1noc(CN2CCN(C(=O)c3ccccn3)CC2)n1`, the “Percent Effect” value was 7.072%.

`CC1c2ncc(CNC(=O)C3CC3)n2CCN1CC1CCC1.O=C(O)C(F)(F)F` (configuration not stated): the “Percent Effect” value was -0.1216%.

For `Cc1nn(C)c(C)c1S(=O)(=O)N1CC[C@H]2O[C@@H](C)C[C@H]2C1.O=C(O)C(F)(F)F`, the “Percent Effect” value is 4.759%.

Take `Fc1cnc(N2CCCC3(COCCN(c4nccs4)C3)C2)nc1.O=C(O)C(F)(F)F.O=C(O)C(F)(F)F` (configuration not stated): the “Percent Effect” value was 4.049%.

In the case of `O=C(Nc1ccccn1)C1(n2cnnn2)CCCCC1`, the “Percent Effect” value is on record as 4.562%.

As for `CC(C)C(=O)Nc1cc(C(=O)NC2CC(C)(C)NC(C)(C)C2)nn1C`, the “Percent Effect” value is reported as -49.16%.

In the case of `O=C(O)C(F)(F)F.O=C(O)C(F)(F)F.c1cncc(-c2ccc3c(c2)CCC32CCN(Cc3nccs3)CC2)c1`, the “Percent Effect” value was 74.6%.

As to `O=C(O)C(F)(F)F.O[C@@H]1CCN(CC2CC2)[C@H]1Cc1ccccc1`, the “Percent Effect” value is recorded as -16.02%.

As to `O=C(Cc1ccsc1)N1CCC(n2nc(-c3ccco3)ccc2=O)CC1`, the “Percent Effect” value came out at 50.48%.

Turning to `COCCN1CCc2cc(C(=O)NC(C)C)c(NCC3CC3)nc2CC1.O=C(O)C(F)(F)F.O=C(O)C(F)(F)F`, the “Percent Effect” value amounted to -25.1%.

For `Cl.N#Cc1cccnc1OC1CCNCC1`, the “Percent Effect” value is -9.035%.

With `Cc1cc(N(C)C)nc(C2CCCN2)n1.Cl.Cl` (configuration not stated), the “Percent Effect” value is recorded as -13.2%.

With `Oc1ccc([C@H]2Oc3cc(O)cc(O)c3C[C@@H]2O)cc1`, the “Percent Effect” value stood at -4.634%.
